The test system of test [1] is Zika virus NS2B-NS3 protease. The test can be described thus: Primary screen GU AMC qHTS for Zika virus inhibitors (AID 1347154). Note: nearly all actives have a fitted effect of over 70% in size. The method in brief:
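Unlinked Zika NS2B hydrophilic domain/NS3 protease domain noncovalent complex (25 nM final) in 10 mM Tris-HCl pH 8.0, 0.01% Tween 20, with AMC peptide substrate. Fluorescence (ex 340, em 450 nm) change over 15 min, room temperature; percent inhibition fitted to 4-parameter Hill equation.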
Background: Quantitative high-throughput screening tests each substance at several concentrations.

For test [2], the target named is Glucocorticoid receptor (Homo sapiens) (UniProt P04150). The test can be described thus: GR-GFP Redistribution (AID 450;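 active = compounds whose dose series gives a full or clear partial fitted curve of increased nuclear translocation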; note: potency is the fitted concentration of half-maximal effect). The settings on record: U2OS GR-GFP nuclear translocation, laser cytometry, 2 h.
For test [3] the target is unchanged. The test can be described thus: GR-EFC Redistribution (AID 451; calls by dose curve; note: potency is the fitted concentration of half-maximal effect). The settings on record: CHO-K1 GR-EFC translocation, beta-gal luminescence, 2 h. In outline: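 CHO-K1 cells stably expressing nuclear-localized β-gal enzyme acceptor and GR fused C-terminally to the enzyme donor fragment; ligand-driven nuclear translocation restores β-gal by complementation. Compounds titrated up to 46 uM final, 2 h at 37 °C; luminescence read.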

Test [4] deals with Mitogen-activated protein kinase 10 (Mus musculus) (UniProt Q61831). Description: JNK3 AlphaScreen Assay (AID 530; active = well fitted curve in either direction with a large enough effect, not every such curve was filed as active;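 note: kinase came from lysate of stimulated human HepG2 cells; signal reports phosphorylation of biotinylated GST-cJun 1-79 at Ser73 with 10 µM ATP; series mostly up to about 57 µM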). The method in brief:
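JNK3 came from HepG2 lysates pre-activated with IL-1beta and TNF-alpha and phosphorylated biotinylated GST-cJun (1-79) at 10 uM ATP, pH 7.6, room temperature. Compounds were titrated. AlphaScreen signal used anti-phospho-cJun (Ser73) antibody.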
Background: Alpha assays give light when donor and acceptor beads are brought close together.

Test [5] addresses Cytochrome P450 2C9 (Homo sapiens) (UniProt P11712). The test can be described thus: qHTS Assay for Inhibitors and Substrates of Cytochrome P450 2C9 (AID 883). Note: potency is the fitted concentration of half-maximal effect; nearly all actives have a fitted effect of over 60% in size. In outline:
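A luminogenic readout tracked human CYP2C9 (10nM) converting deoxyluciferin (100uM, at KM) in 25mM KPO4 during 60 min at 37C with regenerated NADPH. Values normalized to 57uM sulphaphenazole as complete inhibition.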

The target of test [6] is Cytochrome P450 3A4 (Homo sapiens) (UniProt P08684). The test can be described thus: qHTS Assay for Activators of Cytochrome P450 3A4 (AID 885). Note: nearly all actives have a fitted effect of over 65% in size. The method in brief:
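Signal was normalized against complete inhibition by 57 uM ketoconazole. The reaction used 20nM CYP3A4 with 25uM Luciferin-PPXE, 10-min compound preincubation and a 60-min NADPH-supported step at RT.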

For test [7], the target named is Cytochrome P450 2D6 (Homo sapiens) (UniProt P10635). Description: qHTS Assay for Inhibitors and Substrates of Cytochrome P450 2D6 (AID 891). Note: potency is the fitted concentration of half-maximal effect; nearly all actives have a fitted effect of over 60% in size. In outline:
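Human CYP2D6 (5 nM) with 30 uM Luciferin-ME EGE (at Km) in 100 mM KPO4, compound preincubated 10 min, then NADPH regeneration system for 60 min at room temperature. Luciferin read by luminescence; normalized to 1.43 uM quinidine.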

Test [8] has as its target Cytochrome P450 2C19 (Homo sapiens) (UniProt P33261). The test can be described thus: qHTS Assay for Inhibitors and Substrates of Cytochrome P450 2C19 (AID 899). Note: potency is the fitted concentration of half-maximal effect; nearly all actives have a fitted effect of over 60% in size. The method in brief: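 NADPH-dependent conversion of Luciferin-H EGE (10uM, at KM) by 5nM enzyme in 50mM KPO4, 60 min at 37C following 10 min compound preincubation. Stopped with luciferin detection buffer; luminescence read after 20 min.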

Test [9] deals with Ubiquitin carboxyl-terminal hydrolase 1 (Homo sapiens) (UniProt O94782). The test can be described thus: Inhibitors of USP1/UAF1: Pilot qHTS (AID 504865).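 Note: rhodamine fluorescence freed from ubiquitin-rhodamine substrate followed over time; top concentration of the series differs between compounds; nearly all actives have a fitted effect of over 35% in size.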 The method in brief: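 Enzyme-free wells gave the negative control, while test wells held 1nM USP1/UAF1 preincubated with compound for 15 min at room temperature. Ub-Rho at 150nM final started the reaction, and fluorescence at 480/540 nm was recorded kinetically.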

For test [10], the target named is DNA dC->dU-editing enzyme APOBEC-3G (Homo sapiens) (UniProt Q9HC16). Description: qHTS for inhibitors of Vif-A3G interactions: Validation (AID 588379). The method in brief: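 HeLa cells stably expressing Vif and A3G-eYFP, 700 cells/well, incubated overnight at 37 deg C, then exposed to compound overnight at 37 deg C. Inhibition of Vif-mediated degradation read as increased yellow fluorescence (Ex 488/Em 500-530) by laser-scanning cytometry.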

A short description of test [11]: Counterscreen qHTS for small molecule stabilizers of the endoplasmic reticulum resident proteome: GLuc-NoTag assay (AID 1508627). Note: potency is the fitted concentration of half-maximal effect. In outline:
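SH-SY5Y cells stably expressing constitutively secreted GLuc (no SERCaMP tag) were pre-incubated 5 h, treated with compound for 19 h, then 100 nM thapsigargin for 4 h at 37C; medium GLuc read by coelenterazine luminescence.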
(In general: Counterscreens check selectivity or assay interference.)

A number with no mark means an inactive call. Results filed as inconclusive are left out. Active and inactive are the calls of the source. Unless noted, calls come from the whole dose curve; as a rule, active = well fitted curve in the direction sought with a large enough effect; inconclusive = small, poorly fitted or top-dose-only effect, or another doubt; inactive = no such curve, though single readings can be large; an effect the other way counts as inactive or inconclusive. Bounds are passed on as bounds.

Sequence of Glucocorticoid receptor (Homo sapiens) (P04150 whole entry, looked up, the tested form may be a part): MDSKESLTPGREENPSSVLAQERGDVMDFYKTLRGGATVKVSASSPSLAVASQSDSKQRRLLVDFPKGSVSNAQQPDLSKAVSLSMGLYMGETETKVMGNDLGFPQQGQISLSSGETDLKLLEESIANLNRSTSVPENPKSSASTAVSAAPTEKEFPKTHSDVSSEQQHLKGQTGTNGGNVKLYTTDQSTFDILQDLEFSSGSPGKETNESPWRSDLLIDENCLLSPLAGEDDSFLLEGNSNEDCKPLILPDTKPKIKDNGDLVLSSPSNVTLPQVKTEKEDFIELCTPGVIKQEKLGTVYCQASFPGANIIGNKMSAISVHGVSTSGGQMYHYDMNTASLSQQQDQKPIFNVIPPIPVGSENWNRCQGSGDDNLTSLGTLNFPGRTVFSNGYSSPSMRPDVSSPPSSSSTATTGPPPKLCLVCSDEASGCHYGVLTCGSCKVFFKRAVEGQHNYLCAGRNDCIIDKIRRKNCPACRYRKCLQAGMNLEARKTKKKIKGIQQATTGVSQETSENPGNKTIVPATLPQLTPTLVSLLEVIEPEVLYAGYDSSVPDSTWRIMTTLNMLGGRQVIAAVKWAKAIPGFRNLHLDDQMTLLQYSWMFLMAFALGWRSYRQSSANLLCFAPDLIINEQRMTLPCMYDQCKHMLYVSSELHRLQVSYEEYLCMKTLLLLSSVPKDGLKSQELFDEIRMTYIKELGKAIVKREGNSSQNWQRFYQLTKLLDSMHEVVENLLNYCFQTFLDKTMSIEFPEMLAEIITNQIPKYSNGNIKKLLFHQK
Sequence of Cytochrome P450 3A4 (Homo sapiens) (P08684 whole entry, looked up): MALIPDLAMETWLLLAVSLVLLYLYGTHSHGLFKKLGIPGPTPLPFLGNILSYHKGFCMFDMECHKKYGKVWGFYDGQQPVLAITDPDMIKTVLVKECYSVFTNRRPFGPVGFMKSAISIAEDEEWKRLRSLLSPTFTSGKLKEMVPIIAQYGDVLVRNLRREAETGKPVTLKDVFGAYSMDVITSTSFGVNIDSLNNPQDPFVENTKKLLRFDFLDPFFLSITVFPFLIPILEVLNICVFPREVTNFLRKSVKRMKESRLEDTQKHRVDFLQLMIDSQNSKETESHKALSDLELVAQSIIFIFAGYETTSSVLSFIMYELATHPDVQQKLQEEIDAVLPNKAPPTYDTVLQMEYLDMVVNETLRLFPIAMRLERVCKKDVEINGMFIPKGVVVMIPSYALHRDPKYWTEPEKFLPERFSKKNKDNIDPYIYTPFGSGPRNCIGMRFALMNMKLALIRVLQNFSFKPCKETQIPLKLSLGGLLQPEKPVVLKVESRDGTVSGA
Sequence of DNA dC->dU-editing enzyme APOBEC-3G (Homo sapiens) (Q9HC16 whole entry, looked up): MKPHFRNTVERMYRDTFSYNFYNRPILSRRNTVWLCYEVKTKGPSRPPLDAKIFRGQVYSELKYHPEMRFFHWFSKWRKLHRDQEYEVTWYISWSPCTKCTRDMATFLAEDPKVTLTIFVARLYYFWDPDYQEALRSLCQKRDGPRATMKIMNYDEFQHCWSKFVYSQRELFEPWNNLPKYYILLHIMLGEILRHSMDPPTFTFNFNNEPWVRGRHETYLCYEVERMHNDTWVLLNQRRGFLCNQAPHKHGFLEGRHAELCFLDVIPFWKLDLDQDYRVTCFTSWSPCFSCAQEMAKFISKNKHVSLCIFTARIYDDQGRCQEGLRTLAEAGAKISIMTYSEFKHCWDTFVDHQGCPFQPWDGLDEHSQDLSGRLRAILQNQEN
Sequence of Cytochrome P450 2D6 (Homo sapiens) (P10635 whole entry, looked up): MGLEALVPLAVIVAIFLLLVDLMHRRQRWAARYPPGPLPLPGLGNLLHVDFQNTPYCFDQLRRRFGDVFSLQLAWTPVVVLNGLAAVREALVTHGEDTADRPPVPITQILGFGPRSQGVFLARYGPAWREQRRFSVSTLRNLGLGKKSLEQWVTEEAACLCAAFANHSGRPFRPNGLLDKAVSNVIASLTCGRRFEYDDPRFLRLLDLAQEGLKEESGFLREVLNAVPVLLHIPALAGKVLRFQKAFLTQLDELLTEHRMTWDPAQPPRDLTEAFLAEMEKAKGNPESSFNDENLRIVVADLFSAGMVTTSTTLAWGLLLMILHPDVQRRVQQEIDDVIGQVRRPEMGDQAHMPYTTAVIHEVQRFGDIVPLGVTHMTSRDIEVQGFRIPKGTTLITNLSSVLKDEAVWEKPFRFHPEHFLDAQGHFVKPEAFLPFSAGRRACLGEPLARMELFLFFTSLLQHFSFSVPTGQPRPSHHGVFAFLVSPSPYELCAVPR
Sequence of Cytochrome P450 2C19 (Homo sapiens) (P33261 whole entry, looked up): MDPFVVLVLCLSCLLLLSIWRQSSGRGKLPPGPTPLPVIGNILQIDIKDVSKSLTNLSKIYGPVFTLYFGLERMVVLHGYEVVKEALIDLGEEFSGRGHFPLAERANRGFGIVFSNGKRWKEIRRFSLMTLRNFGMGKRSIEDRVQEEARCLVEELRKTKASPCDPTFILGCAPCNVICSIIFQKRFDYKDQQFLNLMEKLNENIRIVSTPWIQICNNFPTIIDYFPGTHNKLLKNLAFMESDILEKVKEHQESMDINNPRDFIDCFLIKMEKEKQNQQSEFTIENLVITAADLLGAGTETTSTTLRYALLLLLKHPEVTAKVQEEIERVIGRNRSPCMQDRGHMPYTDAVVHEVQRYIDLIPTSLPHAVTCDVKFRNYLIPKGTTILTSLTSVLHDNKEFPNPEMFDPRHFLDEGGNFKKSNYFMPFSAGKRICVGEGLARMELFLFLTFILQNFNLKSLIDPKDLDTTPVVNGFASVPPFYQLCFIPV
Sequence of Cytochrome P450 2C9 (Homo sapiens) (P11712 whole entry, looked up): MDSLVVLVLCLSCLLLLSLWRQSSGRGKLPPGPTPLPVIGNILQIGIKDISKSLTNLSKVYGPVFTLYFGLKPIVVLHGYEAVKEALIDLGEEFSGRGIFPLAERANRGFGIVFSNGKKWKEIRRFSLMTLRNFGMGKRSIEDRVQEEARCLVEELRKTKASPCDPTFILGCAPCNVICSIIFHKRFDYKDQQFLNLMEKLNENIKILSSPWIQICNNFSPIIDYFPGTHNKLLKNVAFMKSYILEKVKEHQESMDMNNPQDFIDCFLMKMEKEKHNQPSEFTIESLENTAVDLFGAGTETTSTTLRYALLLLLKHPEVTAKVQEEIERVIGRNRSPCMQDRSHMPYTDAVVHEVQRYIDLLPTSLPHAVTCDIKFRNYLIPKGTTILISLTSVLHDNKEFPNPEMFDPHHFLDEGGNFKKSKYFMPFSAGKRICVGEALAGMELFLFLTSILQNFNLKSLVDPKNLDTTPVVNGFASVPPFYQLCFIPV
Sequence of Ubiquitin carboxyl-terminal hydrolase 1 (Homo sapiens) (O94782 whole entry, looked up): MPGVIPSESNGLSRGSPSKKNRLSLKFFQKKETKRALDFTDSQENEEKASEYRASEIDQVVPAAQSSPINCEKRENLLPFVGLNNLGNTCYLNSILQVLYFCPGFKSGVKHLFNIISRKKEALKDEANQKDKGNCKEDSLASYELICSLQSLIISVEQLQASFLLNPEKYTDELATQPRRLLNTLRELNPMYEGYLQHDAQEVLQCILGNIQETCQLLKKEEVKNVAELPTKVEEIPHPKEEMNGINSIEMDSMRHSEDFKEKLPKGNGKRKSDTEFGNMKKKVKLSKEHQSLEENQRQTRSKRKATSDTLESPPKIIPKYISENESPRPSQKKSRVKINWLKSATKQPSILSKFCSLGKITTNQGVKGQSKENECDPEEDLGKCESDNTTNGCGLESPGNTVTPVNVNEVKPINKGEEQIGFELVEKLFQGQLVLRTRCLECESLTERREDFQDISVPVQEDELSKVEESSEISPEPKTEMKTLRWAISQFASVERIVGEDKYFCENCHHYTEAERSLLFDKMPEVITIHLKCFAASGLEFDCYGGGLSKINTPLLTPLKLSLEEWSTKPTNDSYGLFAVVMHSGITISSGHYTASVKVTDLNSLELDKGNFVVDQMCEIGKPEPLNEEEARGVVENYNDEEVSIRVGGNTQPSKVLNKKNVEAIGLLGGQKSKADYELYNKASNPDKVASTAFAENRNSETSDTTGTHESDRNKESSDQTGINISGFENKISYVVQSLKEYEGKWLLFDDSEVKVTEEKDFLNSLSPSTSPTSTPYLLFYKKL

`Cc1c(C(=O)c2cccc3ccccc23)c2cccc3c2n1[C@@H](CN1CCOCC1)CO3`: the Potency result in test [1] was “inactive”.
As for `Fc1ccc(C(OCCN2CCN(C/C=C\c3ccccc3)CC2)c2ccc(F)cc2)cc1`, the Potency in [2] was over 46 µM; in [3], over 46 µM; in test [5] it was 7.94 µM (active); in test [7], 7.94 µM (active); in test [8] it was 7.94 µM (active); in [11], 39.8 µM (active). In [4], the result was inactive. Further, the Potency entry in [6], in test [9], in test [10] and in test [1] was “inactive” each time.

These data come from PubChem BioAssay (NCATS).
